HT1080 IDH1KD tx = qHTS for induction of synthetic lethality in tumor cells producing 2HG: qHTS for the HT-1080-IDH1KD cell line. HT-1080 IDH1 knockdown viability, ATP luminescence, 48 h. Potency, µM (series often up to 46.1 µM), without a hit: at the top dose activity, negative = toxicity, most hits filed as cytotoxic. 360,000 compounds, 2% hits;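 note: potency is the fitted concentration of half-maximal effect; 0% = DMSO wells and -100% = cell-free medium wells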
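% activity derives from luminescence (CellTiter-Glo), normalised to DMSO and no-cell wells. HT-1080-IDH1KD cells, 750/well, had 48 h compound exposure at 37 °C.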
TDP1 cell noCPT = qHTS for Inhibitors of human tyrosyl-DNA phosphodiesterase 1 (TDP1): qHTS in cells in absence of CPT. DT40 Tdp1-/- hTDP1 cells, no CPT, ATP luminescence, 48 h. Potency, µM (highest dose often 46.2 µM), inactives show top-dose activity change, negative = growth inhibition, most hits filed as inhibitors. 420,000 compounds, 15% hits; note: potency is the fitted concentration of half-maximal effect; nearly all actives have a fitted effect of over 55% in size
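Seeded 400 DT40-hTDP1 cells/well (vehicle DMSO, no 20 nM CPT); pinned compounds; ≥48 hr at 37 °C; CellTiter-Glo luminescence as viability measure.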
IL-1B inflam inh = qHTS for Inhibitors of Inflammasome Signaling: IL-1-beta AlphaLISA Primary Screen | THP-1 LPS/ATP IL-1B secretion, AlphaLISA, 16 h; stronger effect = lower value | activity change, % at 57.5 µM | 360,000 compounds, 4.7% hits; in the data active = activity change below about -50%; inconclusive = mostly about -30% to -49%
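Secreted IL-1B measured by AlphaLISA bead assay after 16 h compound exposure of THP-1 cells; compounds (final up to 57.5 uM) added 1 h before LPS (250 ng/mL) and ATP (1.25 mM) stimulation; lower signal means less secretion.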
HT1080-NT tox = qHTS for induction of synthetic lethality in tumor cells producing 2HG: qHTS for the HT-1080-NT fibrosarcoma cell line. HT-1080-NT fibrosarcoma viability, CellTiter-Glo ATP luminescence, 48 h. Potency, µM (top dose mostly 46.1 µM), for inactives: at the highest dose activity, negative = less viability, actives largely listed as cytotoxic. 360,000 compounds, 1.6% hits;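 note: NT is the 2HG producing partner of a matched IDH1 knockdown line; potency is the fitted concentration of half-maximal effect; 0% = DMSO-treated cells and -100% = media-only wells without cells; nearly all actives have a fitted effect of over 55% in size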
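Viability of the 2HG-overproducing fibrosarcoma line after 48 hours of compound exposure at 37 degrees C was determined by luminescence with CellTiter-Glo, and concentration-effect curves were then fitted and categorized.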
ELG1 repair inh = qHTS screen for small molecules that inhibit ELG1-dependent DNA repair in human embryonic kidney (HEK293T) cells expressing luciferase-tagged ELG1; HEK293T ELG1-luciferase reporter, luminescence, 16 h; DNA damage induced by 5-fluorouridine; Potency, µM (doses to about 46.1 µM), without a hit: at the top dose activity change, negative = inhibition, actives largely listed as inhibitors; 330,000 compounds, 2.3% hits; AID 504467, 2011; note: potency is the fitted concentration of half-maximal effect; nearly all actives have a fitted effect of over 55% in size
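Overnight (16 hr) co-exposure of 2,000 cells/well to 5-fluorouridine and compound at 37 °C preceded detection. Luciferase was quantified via ONE-Glo luminescence; loss of signal denotes inhibition.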
TDP1 cell CPT = qHTS for Inhibitors of human tyrosyl-DNA phosphodiesterase 1 (TDP1): qHTS in cells in presence of CPT; chicken DT40 Tdp1-/-;hTDP1 cells + 20 nM CPT, ATP luminescence, 48 h; Potency, µM (series often up to 46.2 µM), for the others: top-dose activity change, negative = growth inhibition, hits mostly inhibitors; 420,000 compounds, 12% hits; note: potency is the fitted concentration of half-maximal effect; nearly all actives have a fitted effect of over 55% in size
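Chicken DT40 Tdp1-/- cells stably complemented with human TDP1 were seeded at 400 cells/well in medium containing 20 nM camptothecin, exposed to pin-transferred compounds, and grown at 37 °C for at least 48 hr. Viability was read as ATP luminescence.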
Active calls of the source: *; ? = inconclusive; / = not tested or not shown; [ ] = dose if it differs, or a comment. Compounds with a hit are over-represented: about 19% of the library has one in this group of screens. Unless noted, calls come from the whole dose curve; as a rule, active = well fitted curve in the direction sought with a large enough effect; inconclusive = small, poorly fitted or top-dose-only effect, or another doubt; inactive = no such curve, though single readings can be large; an effect the other way counts as inactive or inconclusive. Unless noted, % is set by controls: 0 for no effect and ±100 for the full control effect.

SMILES	HT1080 IDH1KD tx	TDP1 cell noCPT	IL-1B inflam inh	HT1080-NT tox	ELG1 repair inh	TDP1 cell CPT
COc1cc(C[C@@H]2NCCc3cc(O)c(O)cc32)cc(OC)c1OC	/	-12%	/	/	/	-38%
O=C(c1ccc(Cn2c(=O)[nH]c3ccccc3c2=O)cc1)N1CCN(c2ccccc2)CC1	1%	15µM*	-10	-1%	?	18µM*
CCCOc1ccc(C(=O)Nc2ccc(N3CCN(C(=O)c4ccco4)CC3)cc2)cc1	2%	?	-27	?	15%	?
O=C(CNc1ccc2c(c1)OCO2)N/N=C\c1cn(Cc2ccccc2)c2ccccc12	-20%	23µM*	-6	-15%	?	18µM*
Cc1ccc(O)c(C(=O)C=Cc2ccccc2)c1	?	21µM*	-101*	?	/	?
CCOCCCn1c(=N)c(C(=O)NCc2ccco2)cc2c(=O)n3ccccc3nc21	/	-17%	/	/	/	-2%
Cc1ccc(S(=O)(=O)N2CCC(C(=O)OCCOc3ccccc3)CC2)cc1C	5%	0.18µM*	9	2%	15%	-9%
Cc1cccc(N2CC(C(=O)Nc3nccs3)CC2=O)c1C (centres undefined)	13%	-7%	7	14%	5%	-3%
COc1ccc(C(=O)Oc2cc(/C=N/NC(N)=S)ccc2OC)cc1	-2%	-26%	13	1%	?	-5%
COc1ccc(NC(=O)CCN2C(=O)NC3(CCCC3)C2=O)cc1Cl	6%	18%	-7	-2%[9.24 µM]	-3%	7%
CCn1c(SCC(N)=O)nnc1-c1ccc2[nH]c(C)c(C)c2c1	15%	-11%	1	19%	16%	-12%
COC(=O)CSc1nc2sc3c(c2c(=O)n1Cc1ccccc1)CCC(C(C)(C)C)C3 (centres undefined)	/	-13%	/	/	/	-4%
Cc1coc2cc3oc(=O)c(CC(=O)NCc4ccc(F)cc4)c(C)c3cc12	/	5.8µM*	/	/	/	6.5µM*
CC1CCN(C(=O)c2ccc(S(=O)(=O)Cc3cccc(F)c3)c([N+](=O)[O-])c2)CC1	-8%	?	-86*	-11%	?	?
Cc1c(C(=O)NCc2ccc([N+](=O)[O-])cc2)sc(=O)n1Cc1ccc(-c2ccccc2)cc1	-17%	?	?	-8%	/	?
Cc1ccc(S(=O)(=O)N2CCC(CN3C(=O)c4cccc5cccc(c45)C3=O)CC2)cc1	3%	?	-4	6%	0%	?
Cc1cc2nc(-c3cccc(Br)c3)c(Cc3ccccc3)n2c(C)c1Br	?	?	60	?	/	16µM*
Cc1nn(-c2ccccc2)c2[nH]c(=O)c(CNc3ccc(N4CCOCC4)cc3)cc12	?	18µM*	-8	-24%	?	18µM*
CCc1ccc(CNC(=O)c2nn(C)c3c2CS(=O)(=O)c2ccccc2-3)cc1	-14%	?	-18	?	?	?
CN1CCN(C(=O)C2CCN(c3ncc(C(F)(F)F)cc3Cl)CC2)CC1	-3%	21µM*	23	-11%	?	?
Cc1c(NC(=O)C(C)OC(=O)c2cccs2)c(=O)n(-c2ccccc2)n1C (centres undefined)	14%	20%	-3	7%	?	-1%
COC(=O)C[C@@H]1C[C@H]2c3cc(NS(C)(=O)=O)ccc3O[C@H]2[C@H](CO)O1	5%	-21%	16	16%	/	-9%
Cc1c(O)nc(SCC(=O)Nc2ccc(Cl)cc2Cl)n(-c2ccc(F)cc2)c1=O	/	-4%	/	/	/	11%
O=C(c1cc(Cl)cc(Cl)c1)N1CCC2CC1c1cc(N3CCCCC3)ccc12 (centres undefined)	4%	21µM*	0	-2%	/	?
CCCCCCCCCCCCCCC[C@@H](O)[C@H](CO)NC(C)=O	/	6%[4.12 µM]	/	/	/	8%[4.12 µM]
SMILES	HT1080 IDH1KD tx	TDP1 cell noCPT	IL-1B inflam inh	HT1080-NT tox	ELG1 repair inh	TDP1 cell CPT
COc1ccc(CN2C(=O)CSCC2(C)C(=O)Nc2c(C)cccc2C)cc1OC (centres undefined)	11%	-11%	-10	20%	/	-117%
Cc1sc(NC(=O)C2=COCCO2)c(C(N)=O)c1C	-3%	-12%	-18	-3%	?	7%
CCOc1ccc(C2=CS/C(=C(\C#N)c3nnc4n3CCCCC4)N2CC)cc1	?	23µM*	-4	-26%	?	?
CCN(C(=O)CSc1ccc2ccccc2n1)C1CCCCC1	19%	?	-69*	19%	-27%	?
O=C(Cc1ccc(Cl)cc1)Nc1ccc(N2CCN(C(=O)c3ccco3)CC2)c(Cl)c1	?	23µM*	-68*	?	13µM*	15µM*
COc1ccc2nc3sc(C(=O)N4CCN(c5ccc(F)cc5)CC4)cc3cc2c1	/	-26%	/	/	/	15%
CCCN(CCC)C(=O)CC(c1ccccc1)C1CCOC(C)(C)C1 (centres undefined)	-2%	23µM*	16	6%	-26%	?
COc1cc(CNCCO)cc(Br)c1OCc1cccs1	-27%	29µM*	-21	?	-16%	-17%
COc1cccc(-c2cc(NC(C)=O)c3ncc(-c4ccc(OC)c(OC)c4)n3c2)c1	-12%	21µM*	-81*	-22%	/	?
COC(=O)c1ccc2nc(-c3cccc(Br)c3)c(Cc3ccccc3OC)n2c1	12µM*	21µM*	0	10%	/	?
CN(C)c1ccc(/C=C/c2nc3ccccc3c(=O)[nH]2)cc1	?	10µM*	-7	-23%	?	21µM*
Cc1ccc2nc(Cl)c(CNCc3ccccc3)cc2c1	1%	?	0	-2%	0%	?

Source: PubChem BioAssay
